Results reported in PubChem BioAssay.
Several values for one entry are separate records, joined by “and”; a condition that tells them apart may be missing. Identical values can stand only once. A structure can be active in one record and inactive in another. Activity calls are given as the source filed them. Unless noted, no rule for the calls is given here.

Legend:
[1] = resazurin metabolic signal in HepG2 cells – cell-based, resazurin fluorescence, 24 h, PK04 Diversity Set, profiling panel (AID 1172); conditions: HepG2 viability, higher = more signal
[2] = budding yeast growth changes without added modifier – OD600, strain BY4716, 24 h, basal condition, primary screen (AID 1173); conditions: S. cerevisiae BY4716 growth, OD600, 24 h; higher = more signal, called active from +8 up or from −8 down
[3] = viability profiling in MM1S myeloma cells – cell-based, resazurin fluorescence, basal, 24 h, PK04 Diversity Set, profiling panel (AID 1174); conditions: higher = more signal, called active from +8 up or from −8 down;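 also: MM1S multiple myeloma cell line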
[4] = target: Dihydroorotate dehydrogenase (quinone), mitochondrial (Plasmodium falciparum (isolate 3D7)) (UniProt Q08210); assay: inhibition of P. falciparum DHODH – biochemical, C-terminal His tag, absorbance 600 nm, primary screen (AID 1175); conditions: PfDHODH enzyme, DCIP absorbance 600 nm; higher = more signal, called active from +8 up or from −8 down;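 also: recombinant parasite enzyme with a five histidine tag at its C terminus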
Chain of Dihydroorotate dehydrogenase (quinone), mitochondrial (Plasmodium falciparum (isolate 3D7)) (Q08210 whole entry, looked up): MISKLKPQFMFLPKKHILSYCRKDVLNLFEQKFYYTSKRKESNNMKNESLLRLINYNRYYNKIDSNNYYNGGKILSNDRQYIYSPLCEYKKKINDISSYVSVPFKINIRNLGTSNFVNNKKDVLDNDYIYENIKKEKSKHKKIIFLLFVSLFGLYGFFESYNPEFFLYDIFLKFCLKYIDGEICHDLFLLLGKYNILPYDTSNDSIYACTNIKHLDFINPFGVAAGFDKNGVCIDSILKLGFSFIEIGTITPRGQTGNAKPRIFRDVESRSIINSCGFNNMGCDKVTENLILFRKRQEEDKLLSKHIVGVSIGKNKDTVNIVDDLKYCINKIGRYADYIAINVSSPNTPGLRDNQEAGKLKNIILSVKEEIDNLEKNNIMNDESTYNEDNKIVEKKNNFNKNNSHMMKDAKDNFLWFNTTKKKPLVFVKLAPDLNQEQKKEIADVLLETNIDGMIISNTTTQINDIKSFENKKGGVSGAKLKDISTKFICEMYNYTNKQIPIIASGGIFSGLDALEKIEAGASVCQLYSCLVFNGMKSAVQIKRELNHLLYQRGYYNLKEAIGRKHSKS

[5] = inhibition of PAO1 biofilm formation – strain PAO1, LB-PBS medium, absorbance 600 nm, primary screen (AID 1176); conditions: P. aeruginosa PAO1 growth/biofilm, A600, 12 h; higher = more signal
[6] = growth modulation of vineyard yeast isolate – strain RM11-1a, OD600, basal, 24 h, primary screen (AID 1177);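 also: cultures grown under basal conditions with no added stressor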; conditions: S. cerevisiae RM11-1a growth, OD600, 24 h; higher = more signal, called active from +8 up or from −8 down
[7] = growth of efflux-deficient E. coli DRC39 – strain DRC39, OD650, 24 h, E. coli filamentation inducers, primary screen (AID 1178);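 also: growth measured as culture turbidity by optical density at 650 nm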; conditions: E. coli DRC39 acrAB, higher = more signal, called active from +8 up or from −8 down
[8] = growth of efflux-deficient E. coli DRC39 – strain DRC39, OD650, 48 h, E. coli filamentation inducers, primary screen (AID 1179);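 also: screen aims at cell division blockers that make cells filament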; conditions: E. coli DRC39 delta-acrAB growth, higher = more signal, called active from +8 up or from −8 down
[9] = viability profiling in RPMI8226 myeloma cells – cell-based, resazurin fluorescence, basal, 24 h, PK04 Diversity Set, profiling panel (AID 1180); conditions: higher = more signal;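 also: RPMI8826 multiple myeloma cell line at 5000 cells per well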
[10] = target: E3 ubiquitin-protein ligase XIAP (Homo sapiens) (UniProt P98170); assay: small molecules binding XIAP protein – biophysical, small-molecule microarray, fluorescence 635 nm, primary screen (AID 1181); conditions: higher = more signal;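 also: score merges 667 nm emission and signal to noise over triplicate slides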
Chain of E3 ubiquitin-protein ligase XIAP (Homo sapiens) (P98170 whole entry, looked up, the tested form may be a part): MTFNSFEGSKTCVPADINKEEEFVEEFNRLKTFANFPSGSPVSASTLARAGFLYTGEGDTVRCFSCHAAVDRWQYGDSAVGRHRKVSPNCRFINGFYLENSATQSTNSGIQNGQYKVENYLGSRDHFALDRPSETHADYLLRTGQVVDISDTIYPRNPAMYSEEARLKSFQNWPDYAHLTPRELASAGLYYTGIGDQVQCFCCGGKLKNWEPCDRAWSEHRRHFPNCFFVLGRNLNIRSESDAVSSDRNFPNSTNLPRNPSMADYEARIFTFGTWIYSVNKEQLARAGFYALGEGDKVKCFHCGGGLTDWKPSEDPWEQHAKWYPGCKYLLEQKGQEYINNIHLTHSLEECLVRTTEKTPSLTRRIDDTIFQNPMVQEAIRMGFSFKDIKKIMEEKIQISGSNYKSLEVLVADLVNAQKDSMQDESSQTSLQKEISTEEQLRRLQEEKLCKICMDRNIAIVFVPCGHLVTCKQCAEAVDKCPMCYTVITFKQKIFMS

[11] = tested on: XIP peptide (Xip251-270) binding; assay: XIP fragment 251-270 binding compounds – biochemical, small-molecule microarray, fluorescence 635/667 nm, 0.1 µg/mL protein, primary screen (AID 1182); conditions: fluorescent protein binding, 635 nm, higher = more signal, called active from +8 up or from −8 down
[12] = tested on: XIP peptide (Xip251-270); assay: compounds binding XIP fragment 251-270 – biochemical, small-molecule microarray, fluorescence 635/667 nm, 0.5 µg/mL protein, primary screen (AID 1183); conditions: fluorescence 635 nm, higher = more signal
[13] = blood-stage malaria parasite viability loss – strain 3D7, DAPI fluorescence, 100 nL, primary screen (AID 1184);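 also: parasites grown inside human red blood cells in medium with human serum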; conditions: P. falciparum 3D7 growth, 3 d, higher = more signal
[14] = target: Homeobox protein Hox-A13 (Mus musculus) (UniProt Q62424); assay: disruptors of Hoxa13 oligonucleotide interaction – biochemical, fluorescence polarization, labeled oligonucleotide, primary screen (AID 1185); conditions: Hoxa13:DNA binding, 15 min, higher = more signal, called active from +8 up or from −8 down
Chain of Homeobox protein Hox-A13 (Mus musculus) (Q62424 whole entry, looked up): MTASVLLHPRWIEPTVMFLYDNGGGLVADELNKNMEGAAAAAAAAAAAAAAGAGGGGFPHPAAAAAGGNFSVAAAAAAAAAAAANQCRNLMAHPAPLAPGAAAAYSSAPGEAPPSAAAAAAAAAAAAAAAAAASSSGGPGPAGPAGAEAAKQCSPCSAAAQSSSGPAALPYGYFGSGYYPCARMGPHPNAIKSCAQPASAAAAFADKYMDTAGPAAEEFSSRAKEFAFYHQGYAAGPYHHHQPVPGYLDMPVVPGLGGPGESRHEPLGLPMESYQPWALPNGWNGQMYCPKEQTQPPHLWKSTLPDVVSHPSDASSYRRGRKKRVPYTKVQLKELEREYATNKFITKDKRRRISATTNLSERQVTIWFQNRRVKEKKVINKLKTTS

[15] = blockers of DNA damage checkpoint Chk1 activation – imaging, HeLa, hydroxyurea, phospho-Chk1 antibody, percent positive cells, primary screen (AID 1186); conditions: hydroxyurea-induced phospho-Chk1 immunofluorescence imaging, higher = more signal
[16] = blockers of DNA damage checkpoint Chk1 activation – imaging, HeLa, hydroxyurea, phospho-Chk1 nuclear intensity, primary screen (AID 1187); conditions: hydroxyurea-induced phospho-Chk1 immunofluorescence imaging, higher = more signal

Compound	z-score [1]	z-score [2]	z-score [3]	composite z-score [4]	z-score [5]	z-score [6]	z-score [7]	z-score [8]	z-score [9]	composite z-score [10]	composite z-score [11]	composite z-score [12]	z-score [13]	z-score [14]	z-score [15]	z-score [16]
C=CCN(CCCC)C(=O)C(c1cccs1)N(C(=O)/C=C\C(=O)O)c1c(Cl)cccc1CO (stereo not drawn)	0.766 and 0.197	0.405 (inactive) and -0.407 (inactive)	-1.21 (inactive) and -0.193 (inactive)	0.005 (inactive) and 0.0035 (inactive)	0.991 (inactive) and 0.922 (inactive)	0.201 (inactive) and 0.0171 (inactive)	0.591 (inactive) and 0.408 (inactive)	0.339 (inactive) and 0.354 (inactive)	-0.101 and -0.108	-0.0857 and -0.0807	-1.2 (inactive) and -0.551 (inactive)	-1.64 and 0.45	-0.486 and -0.375	0.477 (inactive) and -0.33 (inactive)	0.0771 (inactive) and -0.132 (inactive)	0.677 (inactive) and -0.0581 (inactive)
C=CCN(CCCCC)C(=O)C(c1cccs1)N(C(=O)/C=C\C(=O)O)c1ccc(CCO)cc1 (stereo not drawn)	-0.524 and -0.698	-0.238 (inactive) and -0.173 (inactive)	-0.585 (inactive) and -0.372 (inactive)	-0.249 (inactive) and -0.533 (inactive)	-0.553 (inactive) and -0.621 (inactive)	0.741 (inactive) and 0.428 (inactive)	0.191 (inactive) and 0.129 (inactive)	0.712 (inactive) and 0.685 (inactive)	-0.359 and -0.583	-0.346 and -0.138	-0.141 (inactive) and 0.737 (inactive)	0.861 and -0.198	0.653 and 0.454	-0.227 (inactive) and 0.0535 (inactive)	0.51 (inactive) and 0.163 (inactive)	0.571 (inactive) and -0.0484 (inactive)
C=CCN(CCCC)C(=O)C1N(C(C)(C)CO)C(=O)C2C(C(=O)O)C3C=CC21O3 (stereo not drawn)	0.043 and 0.688	0.709 (inactive) and -0.0821 (inactive)	-0.0251 (inactive) and -0.847 (inactive)	-1.46 (inactive) and 0.0326 (inactive)	0.385 (inactive) and 0.0126 (inactive)	-0.902 (inactive) and -1.02 (inactive)	0.378 (inactive) and 0.096 (inactive)	0.0298 (inactive) and -0.182 (inactive)	-0.131 and -0.803	-0.162 and -0.195	-0.485 (inactive) and -0.807 (inactive)	0.214 and -0.185	0.102 and 0.116	-0.224 (inactive) and -0.0596 (inactive)	-0.356 (inactive) and 0.83 (inactive)	-0.0315 (inactive) and 1.16 (inactive)
COC(=O)[C@@]1(Cc2ccccc2)[C@H]2c3cc(C(=O)N(C)C)n(Cc4ccc(C)c(F)c4F)c3C[C@H]2CN1C(=O)c1ccccc1	-2.95 and -1.72	-0.265 (inactive) and 0.53 (inactive)	-9.12 (active) and -3.68 (inactive)	-3.37 (inactive) and -0.0662 (inactive)	3.02 (inactive) and 2.16 (inactive)	0.526 (inactive) and 0.401 (inactive)	-0.347 (inactive) and -1.25 (inactive)	-0.834 (inactive) and -0.836 (inactive)	-6.06 and -3.79	0.188 and 0.122	-0.103 (inactive) and -0.157 (inactive)	0.639 and 0.462	-1.74 and -1.65	-4.22 (inactive) and -3.34 (inactive)	-0.387 (inactive) and 0.293 (inactive)	-0.653 (inactive) and 0.169 (inactive)
CO[C@@H]1COC(=O)[C@H](Cc2ccccc2)NC(=O)CC=C[C@@H](C)[C@H](OC)COC(=O)[C@@H](C)NC(=O)CC=C[C@H]1C	0.959 and 0.62	-1.78 (inactive) and -1.48 (inactive)	1.27 (inactive) and 0.921 (inactive)	-0.595 (inactive) and -0.614 (inactive)	–	-1.34 (inactive) and -1.08 (inactive)	0.357 (inactive) and 0.951 (inactive)	0.067 (inactive) and 0.74 (inactive)	1 and -0.289	-0.203 and -0.192	0.219 (inactive) and 0.97 (inactive)	0.499 and 0.535	-0.446 and 0.677	-0.525 (inactive) and -0.47 (inactive)	–	–
C=C[C@@H](OC)[C@H](O)c1ccc(O)c(F)c1	0.097 and -0.0575	-8.11 (active) and -7.12 (inactive)	0.0746 (inactive) and 0.161 (inactive)	0.789 (inactive) and -1.04 (inactive)	0.826 (inactive) and 0.143 (inactive)	1.17 (inactive) and -1.07 (inactive)	0.407 (inactive) and 0.707 (inactive)	0.27 (inactive) and 0.965 (inactive)	-0.0761 and 0.295	-0.195 and 0.0027	-0.25 (inactive) and -2.1 (inactive)	0.116 and 0.444	0.295 and 0.636	-0.933 (inactive) and 0.017 (inactive)	0.591 (inactive) and -0.353 (inactive)	0.496 (inactive) and 0.357 (inactive)
